Reference: PubChem BioAssay (NCATS)
Results filed as inconclusive are left out. Calls of active or inactive are those of the source. Calls follow the shape of the dose curve; as a rule, active = well fitted activation curve with a large enough effect; inconclusive = small, poorly fitted or top-dose-only effect; inactive = flat fitted curve, though single readings scatter.

assay: Cellular Toxicity (caspase-3) H-4-II-E (AID 663); settings: H-4-II-E rat hepatoma, scaled: DMSO 0%, 100 µM tamoxifen 100%; series mostly up to 92.2 µM; caspase-3 activation: at the top concentration;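 also: cells exposed to compound for 16 hr before readout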
Source text: NIH Chemical Genomics Center [NCGC]
NIH Molecular Libraries Screening Centers Network [MLSCN]
National Institutes of Environmental Health Sciences [NIEHS]
National Toxicology Program [NTP]
We have developed a 1536-well cell-based assay for quantitative high throughput screening (qHTS) against a number of cell lines to determine in vitro caspase 3/7 of small molecules. This particular assay uses the H-4-II-E cell line which is derived from rat hepatoma.
NCGC Assay Protocol Summary:
The Caspase-Glo 3/7 assay (Promega) is a homogeneous method to measure caspase-3 and caspase-7 activities in cultured cells. The quantitation of caspase 3/7 activity is based on the cleavage of a peptide-aminoluciferin substrate. After caspase cleaves the substrate the free aminoluciferin is liberated and serves as the substrate of luciferase, which generates the light. The luminescent signal is proportional to amount of caspase 3/7 activity present.
Using the Caspase-Glo 3/7 assay, the amount of caspase 3/7 activity was measured in the H-4-II-E cell line with complete culture medium following compound treatment for 16 hours. The assay was performed in opaque white 1536-well plates. In the screen, tamoxifen and doxorubicin were used as positive controls. Library compounds were measured for their ability to cause the activation of caspase 3/7 in the cell line, as reflected by an increase in luminescence signal, in a concentration-dependent manner. Data were normalized to the controls for basal activity (DMSO only) and 100% stimulation (100 uM tamoxifen). AC50 values were determined from concentration-response data modeled with the standard Hill equation.
qHTS protocol for caspase 3/7 assay in H-4-II-E cells
[Step] [Parameter] [Value] [Description]
1. Reagent; 5 uL; 1500 H-4-II-E cells/well
2. Time; 5 hr; 37 °C incubation
4. Controls; 23 nL; Tamoxifen 0.23 uM to 100 uM & Doxorubicin 7.0 pM to 100 uM
5. Time; 16 hr; 37 °C incubation
6. Reagent; 5 uL; Caspase-Glo 3/7 reagent
7. Time; 20 min; Room Temperature
8. Detection; Luminescence; Viewlux plate reader
Keywords: caspase 3/7, apoptosis, H-4-II-E cell line, luminescence, NTPHTS, NTPHTS_NCGC, NIEHS, EPA, DSSTox, MLSMR, MLSCN, NIH Roadmap, qHTS, NCGC

| Structure (SMILES) | caspase-3 activation |
| --- | --- |
| Cc1ccccc1O | 0.748% (inactive) |
| CC(C)COC(=O)c1ccccc1C(=O)OCC(C)C | 0.778% (inactive) |
| CC(=O)/C=C/c1ccccc1 | -0.0886% (inactive) |
| COC(=O)c1ccccc1C(=O)OC | 0.0414% (inactive) |
| CC(C)(c1ccc(OCC2CO2)cc1)c1ccc(OCC2CO2)cc1 (stereo not drawn) | 6.56% (inactive) |
| c1ccc2c(c1)-c1cccc3cccc-2c13 | 0.304% (inactive) |
| CCOc1cc(C=O)ccc1O | 3.37% (inactive) |
| Oc1c(Cl)c(Cl)c(Cl)c(Cl)c1Cl | 13.1% (inactive) |
| c1ccc(Nc2ccc3ccccc3c2)cc1 | -0.12% (inactive) |
| CCOC(=O)c1ccccc1N | -0.235% (inactive) |
| O=Cc1ccccc1 | -0.0747% (inactive) |
| COC1=CC(=O)OC(CCc2ccc3c(c2)OCO3)C1 (stereo not drawn) | 0.278% (inactive) |
| Oc1ccccc1Cl | -1.07% (inactive) |
